Bioassay records from PubChem BioAssay.
D1 potentiator: human D1 dopamine receptor positive modulation | P21728 | HEK293 TREx D1 cells, calcium flux, dopamine EC20 potentiation | potentiation, % at 10 µM | hit rate 0.036% among 360,000; in the data active means potentiation above about 30%
Eya2 inh: blocks the phosphatase activity of human Eya2; hit rate 0.006% among 330,000; recombinant Eya2, OMFP fluorescence dephosphorylation (OMFP is methylfluorescein phosphate); Potency, µM (highest dose often 76.9 µM), usual class: inhibitors
Target sequence (O00167 whole entry, looked up): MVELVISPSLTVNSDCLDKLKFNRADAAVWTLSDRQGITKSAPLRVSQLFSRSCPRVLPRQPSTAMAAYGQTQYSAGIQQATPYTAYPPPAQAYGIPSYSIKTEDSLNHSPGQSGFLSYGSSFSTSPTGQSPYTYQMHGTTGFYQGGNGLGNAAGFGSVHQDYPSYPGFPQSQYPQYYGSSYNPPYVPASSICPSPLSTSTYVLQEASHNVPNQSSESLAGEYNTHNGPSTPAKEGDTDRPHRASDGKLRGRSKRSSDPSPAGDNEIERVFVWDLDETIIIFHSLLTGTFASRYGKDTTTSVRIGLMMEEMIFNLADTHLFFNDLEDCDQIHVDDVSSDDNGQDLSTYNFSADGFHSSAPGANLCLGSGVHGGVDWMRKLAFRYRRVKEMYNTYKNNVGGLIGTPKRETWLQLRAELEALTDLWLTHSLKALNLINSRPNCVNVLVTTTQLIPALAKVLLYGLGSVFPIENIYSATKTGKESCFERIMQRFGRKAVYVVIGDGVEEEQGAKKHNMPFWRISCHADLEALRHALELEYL
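Eya2 protein (added as 0.2 uM solution) was preincubated with compound for 10 min at ambient temperature in 50 mM HEPES pH 7.5, 50 mM NaCl, 5 uM MgCl2, 0.05% BSA, 1 mM DTT. OMFP (added at 50 uM) then reacted 10 min; fluorescence read at 485/525 nm.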
D1 antagonist: blocks dopamine activation of the human D1 receptor; AID 504652; activity change, negative = inhibition, % at 10 µM; hit rate 3.2% among 360,000; HEK293 TREx D1 cells, calcium flux, dopamine EC80; active compounds read low; P21728; in the data active means activity change below about -30%
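After overnight tetracycline induction at 30 C, force-coupled D1 HEK293 cells took up a no-wash calcium dye at room temperature. Compounds were added and monitored 180 s, and the response to EC80 dopamine was then recorded.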
GALK inhibitor: galactokinase (human) inhibition. P51570. Purified GALK, Kinase-Glo residual ATP luminescence. Potency, µM (doses to about 57.5 µM), most hits filed as inhibitors. hit rate 0.007% among 270,000
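Galactose (100 uM) and ATP (35 uM) were turned over by 5 nM GALK for 1 h at RT. Kinase-Glo Plus then converted the remaining ATP into a luminescent signal.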
USP2a inh: inhibitors of human ubiquitin-specific protease USP2a; O75604; USP2 core, Ub-CHOP2 coupled fluorogenic reporter, 485/531; Potency, µM (top dose mostly 38.3 µM), usual class: inhibitors; hit rate 0.01% among 330,000; AID 463254
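USP2 core (10nM final) preincubated 30min RT with compound in 20mM Tris-HCl pH 8.0, 2mM CaCl2, 2mM beta-mercaptoethanol, 0.05% CHAPS; 25nM Ub-CHOP2 plus 25nM reporter substrate added, fluorescence (Ex485/Em531) read after 60min.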
D1 agonist: agonists of human D1 dopamine receptor; hit rate 1% among 360,000; P21728; activation, % at 2 µM; HEK293 T-REx D1 cells, calcium flux, agonist mode; in the data active means activation above about 30%
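Agonism was scored from calcium flux recorded over 180 s (1 read/s) after pintool compound addition, following a 10-cycle baseline. Cells were inducible force-coupled HEK293 TREx D1, plated overnight at 30 C and loaded with no-wash calcium dye.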
A number is an active result; - = inactive; ? = inconclusive; . = no result given. Compounds with a hit are over-represented: about 3.9% of the library has one in this group of screens. Unless noted, the call rests on the fitted dose curve; in most records, active means well fitted inhibition curve with a large enough effect; inconclusive means small, poorly fitted or top-dose-only effect, or effect the other way; inactive means flat fitted curve, though single readings scatter.

SMILES | D1 potentiator | Eya2 inh | D1 antagonist | GALK inhibitor | USP2a inh | D1 agonist
c1ccc(N2CCN(c3cnccn3)CC2)nc1 | - | - | -41.2 | - | - | -
c1ccc2c(c1)C(=NCC1CCCO1)NC2=NCC1CCCO1 (configuration not stated) | - | - | - | - | - | -
Cc1ccc(-n2c(C)cc(/C=N/Nc3ccc([N+](=O)[O-])cn3)c2C)cc1 | - | - | -45.9 | - | - | -
COC(=O)c1nnn(CC(=O)Nc2cc(F)ccc2F)c1C(=O)OC | - | . | - | . | . | -
Cc1ccc(-n2c3c(c(=O)[nH]c2=O)C(NC(=O)C(C)(C)C)(C(F)(F)F)C(=O)N3)cc1 (configuration not stated) | - | . | -74 | . | . | -
COc1ccc(CN2C(=O)[C@@H]3C(c4ccc(F)cc4)=NO[C@@H]3C2=O)cc1 | - | - | -37 | - | - | -
CCOc1cc(/C=N/n2cnnc2)cc(Br)c1O | - | - | -91.7 | - | - | -
CCN(CC)c1ccc([N+](=O)[O-])cc1/C=N/NC(=O)CC#N | - | - | - | - | - | -
Cn1cccc1CNC(=S)Nc1ccccc1Cl | - | - | -41.6 | - | - | -
COc1ccccc1CNS(=O)(=O)CCNC(=O)c1ccccc1 | - | - | -30 | . | - | -
Cc1cccc(NC(=O)Cn2c(=O)n(Cc3ccccc3)c(=O)c3oc4ccccc4c32)c1C | - | . | - | . | . | -
CCN(CCCNC(=O)c1ccc(Sc2ccc(F)cc2)c(NC(C)=O)c1)c1ccccc1 | - | . | - | . | . | -
COc1cn(-c2ccccc2)nc1C(=O)Nc1ccc(C)cc1 | - | - | - | - | - | 34
COc1cc(-c2nnc(-c3ccc(S(=O)(=O)c4ccccc4)cc3)o2)cc(OC)c1OC | - | - | -31 | - | - | -
COc1ccc(NC(=O)C2CCN(S(=O)(=O)c3c(C)noc3/C=C/c3ccco3)CC2)cc1 | - | . | - | . | . | -
O=C(Nc1cccc([N+](=O)[O-])c1)C1CCN(C(=O)Cc2ccccc2)CC1 | - | - | -30 | - | - | -
COc1ccc(C(=O)Nn2c(C)nnc2-n2nc(C)cc2C)cc1OC | - | - | -31.0 | - | - | -
COc1ccc2cc1Oc1ccc(cc1)C[C@H]1c3cc(c(OC)cc3CCN1C)Oc1c(OC)c(OC)cc3c1[C@H](C2)N(C)CC3 | - | - | - | - | - | -
O=C(O)c1cccc(Nc2ccc([N+](=O)[O-])cn2)c1 | - | - | -35 | - | - | -
O=C(CSc1nc(-c2ccccc2F)nc2cc(=O)[nH]n12)Nc1cccc(C(F)(F)F)c1 | - | . | - | . | . | -
Cc1ccc(S(=O)(=O)N2CCN(c3ncnc4sccc34)CC2)cc1C | - | - | - | . | - | -
COC(=O)CNC(=O)CSc1nnc(-c2ccc(OC)cc2)n1CC(C)C | - | - | -34 | - | - | -
COc1ccc(CC(=O)OCC(=O)N2CCN(S(=O)(=O)c3ccc(C)cc3C)CC2)cc1OC | - | - | - | . | - | -
COC(=O)c1ccc(CNCC(O)COc2ccc(-c3ccccc3)cc2)cc1 (configuration not stated) | - | - | - | - | - | -
COC(=O)c1c(Oc2ccc(OC)cc2)nnc(-c2ccccc2)c1-c1ccccc1 | - | . | - | . | . | -
SMILES | D1 potentiator | Eya2 inh | D1 antagonist | GALK inhibitor | USP2a inh | D1 agonist
Cc1ccc(Cn2nc(C)c(NC(=O)CSc3nc4c(c(C(F)(F)F)n3)CCc3ccccc3-4)c2C)cc1 | - | - | -86.5 | - | - | -
CN(C)/C=C(\C(=O)c1ccccc1)c1nnnn1-c1ccccc1 | - | - | - | . | - | -
CCN(C(=O)Cn1nc(Cc2ccncc2)c2ccccc2c1=O)c1cccc(C(F)(F)F)c1 | - | . | - | . | . | -
C=C(C)Cn1c(SCC(=O)N/N=C/c2ccccc2)nc2ccccc2c1=O | - | - | - | - | - | -
CC1=C(c2ccc(C)c(C)c2)S(=O)(=O)N=C1N1CCC(C(=O)NC(C)c2ccccc2)CC1 (configuration not stated) | - | . | -75 | . | . | -
CC1=C(c2ccc(C)c(C)c2)S(=O)(=O)N=C1N1CCC(C(=O)NCc2ccccc2C)CC1 | - | . | - | . | . | -
O=C(CSc1nc2ccccc2n1CC(=O)Nc1ccc(F)cc1F)Nc1ccc(F)cc1 | - | . | - | . | . | -
CCN1CCN(c2ccc(NC(=O)COc3ccccc3Cl)cc2)CC1 | - | - | -42.0 | - | - | -
NCC(c1ccc(Cl)cc1Cl)c1c[nH]c2ccccc12 (configuration not stated) | - | - | - | . | - | 41.0
Cc1cccc(Nc2n[nH]c(=S)s2)c1C | - | - | - | - | - | -
COc1ccc(NC(=S)NCCc2c[nH]c3ccccc23)c(OC)c1 | - | - | -36.2 | . | - | -
Nc1ccc(-c2c3ccc(=O)cc-3oc3cc(O)ccc23)c(C(=O)O)c1 | - | ? | - | . | ? | 355
O=C(O)C(Cc1ccccc1)N1C(=O)/C(=C/c2ccccc2)SC1=S (configuration not stated) | - | - | - | - | - | -
Cc1ccc(-c2[nH]ncc2C(=O)c2ccc(Br)cc2)c(O)c1 | - | - | - | - | - | -
CCCNC(=O)c1onc(CSc2ccccc2)c1C(=O)NCCC | - | - | - | . | - | -
Cc1c(C(=O)c2ccccc2)c2ccccn2c1CCc1ccccn1 | - | - | - | - | - | -
O=C(CSc1nccn1Cc1ccc(Cl)cc1)Nc1ccc2c(c1)OCO2 | - | . | - | . | . | -
CCS(=O)(=O)N1CCC2(CC1)OC(=O)C(C)=C2C(=O)NCc1ccccc1C | - | . | -54.3 | . | . | -
Nc1c(C(=O)C2CC2)sc2nc(-c3ccccc3)cc(C(F)(F)F)c12 | - | - | - | - | - | 66.5
COc1cccc(N/C(N)=N/c2nc(C(F)(F)F)cc(C(F)(F)F)n2)c1 | - | - | - | - | - | -
COc1ccccc1NC(=O)Nc1ccc2c(c1)CCC2 | 37.9 | - | - | - | - | -
C=CCNC(=O)NC(=O)COC(=O)/C(C#N)=C/c1cc(C)n(CCC(C)C)c1C | - | - | - | - | - | -
COc1cc(/C=C2\SC(=S)N(Nc3ccccc3)C2=O)ccc1O | - | - | - | - | - | 121.9
COc1cc(OC)cc(C(=O)NCC2CCCN(Cc3ccc(SC)cc3)C2)c1 (configuration not stated) | - | - | - | - | - | -
Cc1ccc2oc(=O)c3cnn(CC(=O)NCCC(C)C)c3c2c1 | - | - | -37.3 | - | - | -
Fc1ccc(NC(=S)NN2CCOCC2)cc1Cl | - | - | -32.3 | - | - | -
CCOC(=O)c1c(NC(=O)c2ccc(OCC)c(Br)c2)sc2c1CCCC2 | - | . | - | . | . | -
Cn1cnc2c1c(=O)[nH]c(=O)n2Cc1ccccc1 | - | - | - | - | - | -
Cc1nc(NC(=O)c2ccco2)sc1C(=O)O | - | - | -35 | - | - | -
Cc1c(C2=CCN(S(=O)(=O)c3ccc(Br)cc3)CC2)c2ccccc2n1CC(=O)N1CCCC1 | - | . | - | . | . | -
